Screens: PubChem, National Center for Advancing Translational Sciences (NCATS)
TCR activator: activators of T cell receptors. primary human leukocytes, anti-CD3, IL-2 HTRF, 48 h. Potency, µM (doses to about 9.22 µM), inactives show at the top dose activation of IL-2 secretion, actives largely listed as activators. 330,000 tested, under 10 active. AID 504894; further: % of control where 0% means no effect
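IL-2 release read by HTRF sandwich (Eu cryptate donor, d2 acceptor, 665 nm emission) after 48 hr exposure of primary human leukocytes to compound together with anti-CD3 beads in the absence of co-stimulatory signals.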
Sfp PPTase inh: Sfp phosphopantetheinyl transferase inhibition. Q9F4F7. Biochemical Sfp PPTase activity, qHTS. Potency, µM, without a hit: largest response in the series, negative = inhibition, most hits filed as inhibitors. 310,000 compounds, 3.5% hits. AID 1490;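 further: the enzyme is Sfp with the accession as filed and its product quenches rhodamine fluorescence; potency means the concentration at half of the fitted maximal effect; 0% = enzyme reaction without inhibitor and -100% = no enzyme wells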
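Buffer: 50 mM Hepes-Na pH 7.6, 10 mM MgCl2, 0.01% Nonidet P-40, 0.01% BSA. Enzyme 15 nM, pre-exposed to compound 15 min; substrates then added and fluorescence change tracked over 30 min.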
ClpP mod: qHTS Assay for Activators of ClpP; purified B. subtilis ClpP, FRET peptide cleavage, 20 min; Potency, µM (doses to about 57.5 µM), for the others: top-dose activity change, negative = active; 340,000 compounds, 1.9% hits; AID 651965, 2013; ATP-dependent Clp protease proteolytic subunit (Bacillus subtilis (strain 168)), P80244; active means well fitted falling curve with a large enough effect; inconclusive means small, poorly fitted or top-dose-only effect; inactive means no such curve, though single readings can be large or run the other way; further: potency means the concentration at half of the fitted maximal effect; the source files actives as falling curves though it sought activators and does not explain the sign; nearly all actives have a fitted effect of over 65% in size
Target sequence (P80244 whole entry, looked up): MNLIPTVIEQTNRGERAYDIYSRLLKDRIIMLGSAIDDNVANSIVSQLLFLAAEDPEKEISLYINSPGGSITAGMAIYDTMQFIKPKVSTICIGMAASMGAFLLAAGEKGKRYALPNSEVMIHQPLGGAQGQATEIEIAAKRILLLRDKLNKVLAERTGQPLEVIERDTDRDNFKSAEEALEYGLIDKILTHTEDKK
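Buffer: 100 mM Tris/HCl pH8, 100 mM KCl, 0.05% low protease BSA, 2.5% glycerol, 0.01% Tween-20. ClpP 10 microg/mL final; 20 min RT; delta FRET normalized to ADEP and DMSO controls.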
uPA surface inh: cell surface uPA generation inhibition | cell surface uPA generation assay, qHTS | Potency, µM (doses to about 38.3 µM), for the others: at the highest dose activity change, negative = inhibition, usual class: inhibitors | 330,000 compounds, 0.31% hits | AID 540303; active means well fitted inhibition curve with a large enough effect; inconclusive means small, poorly fitted or top-dose-only effect; inactive means no such curve, though single readings can be large or run the other way; tested in mouse RAW 264.7 cells; further: potency means the concentration at half of the fitted maximal effect; on the % scale 0 is the no-effect control and ±100 the full control effect; nearly all actives have a fitted effect of over 55% in size
An asterisk follows results filed as active; ? = inconclusive; nt = no result shown; [ ] = dose if it differs, or a comment. An excerpt weighted towards active compounds, which were near 4.2% of everything screened. Unless noted, the call rests on the fitted dose curve; in most records, active means well fitted curve in the direction sought with a large enough effect; inconclusive means small, poorly fitted or top-dose-only effect, or another doubt; inactive means no such curve, though single readings can be large; an effect the other way counts as inactive or inconclusive.

SMILES | TCR activator | Sfp PPTase inh | ClpP mod | uPA surface inh
COCCCNC(=O)c1c(N)n(-c2ccc(S(N)(=O)=O)cc2)c2nc3ccccc3nc12 | 0.5% | 3.0% | 15.8µM* | 13.3%
Cc1cc(=O)n2nc(N3CCC(C(=O)NCCCOC(C)C)CC3)sc2n1 | nt | nt | -1.4% | nt
COC(=O)N1CCC[C@@]2(CCN(Cc3nccs3)C2)C1 | nt | 11.6% | nt | nt
COC(=O)c1ccccc1NC(=O)c1sc(N)nc1C | 2.1% | -1.7% | -1.1% | -5.7%
CN(C)CCCNc1ncnc2sc(-c3ccccc3)cc12 | -0.4% | 56.2µM* | 4.5% | ?
CC1(C)CC(=O)c2sc(NC(=O)c3ccco3)nc2C1 | 3.8% | -1.3% | -9.3% | 10µM*
CNC(=S)N(CCc1c(C)[nH]c2ccc(F)cc12)Cc1cccnc1 | -1.6% | 6.8% | -5.5% | -12.7%
CCC(=O)N1CCc2cc(Br)cc(S(=O)(=O)N3CCCC(C(=O)Nc4cccc(Cl)c4C)C3)c21 (stereo not drawn) | nt | nt | 2.2% | nt
CC1=NN(C(=S)Nc2ccccc2)C(c2ccccc2)C1 (stereo not drawn) | 8.0%[46.1 µM] | -16.5% | -2.0% | 0.6%
CN1CCN(c2ccc(C(F)(F)F)cc2NC(=O)Nc2ccccc2)CC1 | 0.6% | -16.4% | 0.2% | -13.0%
CCN1C(=O)NC(c2ccccc2)C1=O (stereo not drawn) | -4.1% | nt | -0.8% | -4.8%
Cc1cccc(C)c1NC(=O)c1oc2ccc3c(c2c1C)C(=O)CC(C)(C)O3 | nt | nt | 4.1% | nt
COc1cc2nc(C3CCC3)nc(N3CCN(c4ccccn4)CC3)c2cc1OC | 0.2%[46.1 µM] | 79.4µM* | -9.4% | 2.9%
O=C(Cc1ccccc1)Nc1ccc2oc(=O)ccc2c1 | nt | 2.4% | -1.2% | 4.6%
N#Cc1c(Nc2ccccc2C(F)(F)F)s[nH]c1=O | -3.2% | 3.55µM* | nt | -6.7%
Cc1ccc(/C=C/C(=O)Nc2sc3c(c2C#N)CCCC3)o1 | -1.3%[46.1 µM] | 39.8µM* | -11.8% | 6.5%
COc1ccc(S(=O)(=O)CCC(=O)Nc2cc(C)ccc2OC)cc1 | 6.8% | 50.1µM* | -3.1% | 11.2%
CCNc1sc(C(=O)c2cccs2)c(N)c1-c1nc2ccccc2s1 | -5.6% | 17.8µM* | -0.4% | 10.3%
Cc1cccc(OCCSc2nc3ccccc3n2CC(=O)N2CCOCC2)c1 | nt | nt | -3.6% | nt
Cc1ccc(C)c(/C=N/n2cc(-c3ccccc3)[nH]c2=S)c1 | -2.3% | 4.1% | nt | -2.2%
COc1ccc(N2CCN(C(=O)c3ccc4c(c3)NC(=O)C(CSCc3ccccc3F)N4)CC2)cc1 (stereo not drawn) | nt | nt | -11.4% | nt
COc1ccc(CC(=O)Nc2c(C(=O)Nc3ccc(F)cc3)oc3ccccc23)cc1OC | nt | nt | -20.1% | nt
CCN1CCc2nc3sc(C(=O)N4CCc5ccccc5C4)c(N)c3cc2C1 | 0.6% | 44.7µM* | nt | 0.1%
Cc1ccc2nc(-c3ccc(NC(=O)Cc4cccs4)cc3)[nH]c2c1 | 1.6% | 14.8% | ? | 1.9%
CNC(=S)Nc1ccc(N2CCCC2)c(S(=O)(=O)Nc2ccc(OC)cc2)c1 | -7.4% | nt | -6.5% | ?
SMILES | TCR activator | Sfp PPTase inh | ClpP mod | uPA surface inh
Cc1ccc(CN2C(=O)C(=O)c3cc(C)ccc32)cc1 | -21.8% | nt | -0.7% | ?
S=c1[nH]c(-c2ccc(Cl)cc2)cs1 | 5.9% | 11.2µM* | nt | 5.3%
Cc1cccc(NC(=O)Cn2c(O)c(N=NC(N)=S)c3ccccc32)c1 | -7.3% | 39.8µM* | nt | -6.4%
Cc1ccc(NC(=O)c2ccc3nc(N4CCOCC4)sc3c2)c(Cl)c1 | -4.8% | 50.1µM* | -21.2% | -7.4%
CC(C)(C)c1nnc(NC(=O)c2ccc3c(c2)OCO3)s1 | 4.5% | 22.4µM* | 0.1% | -4.6%
COc1ccc2c(c1)OC(c1ccccc1)(C(F)(F)F)NC2=O (stereo not drawn) | 1.1%[46.1 µM] | 2.2% | -0.3% | 10.1%
Cc1ccccc1Nc1nc(-c2sc(NC(=O)c3ccco3)nc2C)cs1 | 5.6% | 14.1µM* | -1.8% | 4.2%
C(=N\Nc1ccccn1)/c1ccc(N2CCOCC2)cc1 | -2.5% | 39.8µM* | ? | -5.9%
CC1=C(CC/C(C)=N/NC(N)=S)C(C)(C)CCC1 | -1.9%[46.1 µM] | 44.7µM* | -1.0% | nt
O=C(CSc1ccccn1)Nc1nonc1[N+](=O)[O-] | -1.7% | 44.7µM* | -0.5% | ?
O=C(Nc1ccc(OCC(=O)N2CCOCC2)cc1)Nc1cccc(Cl)c1 | nt | 10.6% | 11.2µM* | 6.5%
N#Cc1c(-c2ccccc2)cc(C2CC2)nc1N | -14.1% | 8.4% | ? | -7.9%
COc1ccc(-n2c(Cc3cccn3C)nnc2SCC(=O)NCC2CCCO2)cc1 (stereo not drawn) | 0.0% | 50.1µM* | 0.7% | 7.6%
Cc1ccc(S(=O)(=O)N(C)c2ccc(C(=O)N(C)Cc3nc4ccccc4c(=O)[nH]3)cc2)cc1 | 0.3% | nt | 1.1% | 0.3%
COc1ccc(-n2nc3cc(C)c(NC(=S)NC(=O)c4ccccc4C)cc3n2)cc1 | nt | -14.6% | 216.5% | nt
Cc1cc(-c2ccccc2)[nH]c(=O)c1S(=O)(=O)c1ccccc1 | -1.6% | -1.1% | 14.1µM* | -3.0%
c1ccc2c(SCc3cn4ccccc4n3)nncc2c1 | -5.4% | 44.7µM* | -3.3% | -13.6%
O=C1/C(=C\c2ccccn2)SC(=S)N1c1ccc(S(=O)(=O)Nc2nccs2)cc1 | 0.2% | 56.2µM* | nt | 1.4%
O=C(CCCCCn1nnc2ccccc2c1=O)Nc1ccccc1Cl | 3.3% | 10.6% | -0.2% | 2.6%
Cc1cc(CN(C)C(=O)CC2C(=O)NCCN2Cc2c(F)cccc2Cl)n[nH]1 (stereo not drawn) | 1.3% | 50.1µM* | nt | -2.2%
Cc1ccc(S(=O)(=O)c2nnn(-c3ccc(F)c(Cl)c3)c2N)cc1 | nt | nt | -0.1% | nt
COc1ccc(OC)c(NC(=S)NC(=O)c2ccc(Br)o2)c1 | 0.6% | 9.7% | 0.7% | -1.3%
N=C(N1CCCc2ccccc21)N1CCCc2ccccc21 | 3.9% | nt | nt | -8.8%
COc1ccc(-c2nnc(-c3cc4c(ccc5ccccc54)oc3=O)o2)cc1 | -1.9% | 5.6% | ? | 2.7%
CC(C)Cn1c(N)c(C(=O)COC(=O)c2ccc(Br)cc2)c(=O)n(C)c1=O | 0.7% | nt | 0.1% | -9.3%
SMILES | TCR activator | Sfp PPTase inh | ClpP mod | uPA surface inh
COc1ccc(-c2oc3ccc(-c4cc(OC)c(OC)c(OC)c4)cc3c2-c2ccc(OC)cc2)cc1 | -3.4% | nt | 4.3% | 1.0%
O=S(=O)(Cc1ccccc1)c1ccccc1-c1nnc(-c2ccccc2)o1 | -3.8% | -19.1% | 43.8% | -6.9%
S=C1Cc2ccccc2N1 | 1.3% | 3.16µM* | -1.3% | ?
COC(=O)c1[nH]c(C)c(/C(O)=C2\C(=O)C(=O)N(CCCN3CCOCC3)C2c2ccccn2)c1C (stereo not drawn) | 1.8% | 50.1µM* | -0.6% | 1.4%
Cn1c(SCc2nc3ccccc3s2)nnc1-c1cccs1 | 1.2% | 56.2µM* | -19.0% | 2.4%
Clc1ccc(OCc2nc(-c3ccccn3)no2)c(Br)c1 | 0.5%[46.1 µM] | -3.8% | 0.9% | 3.55µM*
Cc1cccc(N2CCN(C(=O)c3ccc4c(c3)NC(=O)C(CSCc3cccc(F)c3)N4)CC2C)c1 (stereo not drawn) | -34.7% | 56.2µM* | -3.1% | -24.7%
Cc1cccc(NC(=O)CN2C(=O)S/C(=C\c3cc(C)n(C)c3C)C2=O)c1 | 9.4%[46.1 µM] | 56.2µM* | -0.8% | 5.3%
O=C(Nc1n[nH]c(=S)s1)c1ccco1 | 8.4% | 56.2µM* | -0.1% | 2.3%
CCOC(=O)CSc1nc(C)cc(C)c1C#N | -10.8% | 56.2µM* | -3.4% | 4.9%
CNC(=S)NNc1nncc2ccccc12 | -4.6% | 22.4µM* | nt | -20.9%
